52 compounds from PubChem BioAssay AID686979 (National Center for Advancing Translational Sciences (NCATS), 2013) can be followed below.

Each structure is given as a SMILES string. Among all 420,000 compounds or so, about 50,000 (12%) were called active. Another 26% or so got no clear call; they are omitted. For the sample, actives were picked, then their nearest neighbours and some compounds at random. Values without a mark were called inactive. Calls follow the shape of the dose curve; as a rule, active = well fitted inhibition curve with a large enough effect; inconclusive = small, poorly fitted or top-dose-only effect; inactive = flat fitted curve, though single readings scatter.
% is scaled to controls: 0 for no effect and ±100 for the full control effect; potency is read from the fitted curve at half-maximal effect.

The nature of this assay: qHTS for Inhibitors of human tyrosyl-DNA phosphodiesterase 1 (TDP1): qHTS in cells in presence of CPT. Also: nearly all actives have a fitted effect of over 55% in size. The following applies: chicken DT40 Tdp1-/-;hTDP1 cells + 20 nM CPT, ATP luminescence, 48 h; series mostly up to 46.2 µM; activity change, negative = growth inhibition: at the top concentration. Summed up:
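Cell growth measured by CellTiter-Glo luminescence after a minimum 48 h, 37 C compound exposure with 20 nM CPT in Tdp1-knockout DT40 cells stably expressing hTDP1, seeded 400/well; qHTS titration format.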
In general terms: qHTS replaces the single test concentration by a dilution series.
As to `O=S(=O)(c1ccc2nc(N3CCN(c4cccc(Cl)c4)CC3)ccc2c1)N1CCCCC1`, the “activity change, negative = growth inhibition” value was 4.01%.

In the case of `Cc1c(CN2CCC(n3nccc3NC(=O)CCc3ccccc3)CC2)cnn1C`, the “activity change, negative = growth inhibition” value was -2.41%.

`Cc1cc(N/N=C\c2ccc(Br)cc2)nc(-n2nc(C)cc2C)n1`: the Potency is 1.64 µM (active).

Turning to `CNCC(O)CN1CCN(c2ccccc2OC)CC1` (configuration not stated), the “activity change, negative = growth inhibition” value was -3.99%.

As to `CC[C@@H](C)[C@@H](C(=O)N1CCN(C(=O)OC(C)(C)C)CC1)n1cc(CCC(=O)O)nn1`, the “activity change, negative = growth inhibition” value was -1.7%.

As to `O=C(/C=C/c1ccccc1)N/C(=C/c1ccccc1)C(=O)Nc1ccccc1O`, the “activity change, negative = growth inhibition” value was -12.3%.

Turning to `CNC(=O)c1ccc(CN(C)C(=O)c2cc(C3CC3)nc3c2cnn3C(C)C)cc1`, the “activity change, negative = growth inhibition” value is -22.5%.

On to `Cc1ccc(C)c(NC(=O)COC(=O)c2nn(C)c(=O)c3ccccc23)c1`, for which the “activity change, negative = growth inhibition” value was 0.793%.

On to `COc1cc(OC)cc(C(=O)NCCCn2ccnc2)c1`, for which the “activity change, negative = growth inhibition” value is 28.8%.

With `O=Cc1c(Nc2ccccc2Cl)nc2ccccn2c1=O`, the “activity change, negative = growth inhibition” value is 9.71%.

As to `CC(=O)Nc1cc(C(=O)N2CCc3c(Cl)cccc3C2)cc2ncn(CCc3ccccn3)c12`, the activity change, negative = growth inhibition is -10.1% [at 9.04 µM].

For `O=C(Nc1cccc(Cl)c1)c1csnn1`, the “activity change, negative = growth inhibition” value was -1.59%.

As to `Cc1cc(C)cc(NS(=O)(=O)c2ccc3[nH]cc(C(=O)N4CCCCC4)c(=O)c3c2)c1`, the “activity change, negative = growth inhibition” value was 1.93%.

On to `Cc1cc(NC(=O)CSc2nc(C(C)C)nc3sc4c(c23)CCC(C)C4)no1` (configuration not stated), for which the Potency is 18.4 µM (active).

For the compound `COc1ccc(/C=N/Nc2nc(-c3ccc(C)cc3)c(C#N)c(=O)[nH]2)cc1`, the “activity change, negative = growth inhibition” value is -1.12%.

Turning to `O=C(Cc1ccc([N+](=O)[O-])cc1)Nc1ccc(C(=O)N2CCOCC2)cc1`, the “activity change, negative = growth inhibition” value is -29%.

For the compound `O=C(/C=C/c1ccc(Cl)c([N+](=O)[O-])c1)c1ccc(O)cc1`, the Potency was 4.11 µM (active).

Take `CCOC(=O)c1ccc(NC(=O)CSc2ncccn2)cc1`: the “activity change, negative = growth inhibition” value was -27.6%.

For the compound `Cc1ccc2nc(S(=O)(=O)O)[nH]c2c1`, the “activity change, negative = growth inhibition” value is -1.52%.

As to `CCc1nc2c(OCCOc3ccccc3)cccn2c1N(C)C(=O)c1cccs1`, the Potency is 25.9 µM (active).

Take `O=C(CCCCCN1C(=O)c2cccc3cccc(c23)C1=O)NCc1ccco1`: the “activity change, negative = growth inhibition” value was 10.3%.

Turning to `COc1ccc(CN2CCN(Cc3ccc(OC)c(OC)c3OC)CC2)cc1`, the “activity change, negative = growth inhibition” value was 4.44%.

In the case of `CN(C(=O)CSc1nc2ccccc2n1Cc1ccccc1C#N)c1ccccc1`, the Potency was 14.6 µM (active).

As to `CC(C)CCN1CCN=C1N(C)C`, the “activity change, negative = growth inhibition” value was 0.633%.

Turning to `CN(C)C(=O)[C@@H]1C[C@@H](Sc2nc3ccccc3[nH]2)CN1Cc1ccc(Cl)cc1`, the activity change, negative = growth inhibition is 0.0416% [at 9.04 µM].

For `O=C(NC1CCN(Cc2ccccc2)CC1)c1cc(Br)c(Br)[nH]1`, the Potency is 18.4 µM (active).

As for `Cc1nc2nc(SCC(=O)NCc3ccco3)nn2c(C)c1Cc1ccccc1`, the “activity change, negative = growth inhibition” value was -19.4%.

As to `CCc1cc2c(=O)n(-c3ccccc3)c(SCC(=O)O)nc2s1`, the “activity change, negative = growth inhibition” value was 7.25%.

As for `O=C(CCN1C(=O)/C(=C/c2cccs2)SC1=S)NNC(=O)c1cccc(O)c1`, the “activity change, negative = growth inhibition” value is 3.46%.

As to `C[C@@H]1CN([C@H](C)CO)C(=O)CCCn2nncc2CO[C@@H]1CN(C)S(=O)(=O)c1cccc(C#N)c1`, the “activity change, negative = growth inhibition” value was -19.4%.

As for `CN(Cc1ccccc1)C(=O)c1cn(C)c2ccc(S(=O)(=O)N(C)C3CCCCC3)cc2c1=O`, the “activity change, negative = growth inhibition” value is -20%.

On to `COc1ccc(S(=O)(=O)N2CCc3ccccc32)cc1C(=O)Nc1cc(S(C)(=O)=O)ccc1Cl`, for which the Potency is 9.2 µM (active).

Turning to `CCC(C)(C)n1nnnc1C(c1ccc(OC)c(OC)c1)N1CCN(C(=O)c2ccco2)CC1` (configuration not stated), the “activity change, negative = growth inhibition” value is 1.48%.

Turning to `COc1ccc(Nc2nc(NCc3ccco3)nc(N/N=C/c3ccccc3Cl)n2)cc1`, the Potency is 20.6 µM (active).

Regarding `COc1ccc(CCNC(=O)COC(=O)c2ncc(Cl)c(Cl)c2Cl)cc1OC`, the “activity change, negative = growth inhibition” value is -11.5%.

Take `Cc1cc2nn(-c3ccc(Cl)cc3)nc2cc1NC(=O)C(C)C`: the “activity change, negative = growth inhibition” value was -6.45%.

For `CCCCn1c(=N)c(S(=O)(=O)c2ccccc2)cc2c(=O)n3cccc(C)c3nc21`, the “activity change, negative = growth inhibition” value was 0.133%.

For `CCCOc1ccc(Cc2c(O)nc(N)[nH]c2=O)cc1C`, the “activity change, negative = growth inhibition” value is -0.484%.

Regarding `COC(=O)c1ccc(COc2ccc(C#N)cc2)o1`, the “activity change, negative = growth inhibition” value was -0.114%.

Turning to `CCOc1ccccc1/C=N/NC(=O)CNC(=O)COc1ccccc1`, the “activity change, negative = growth inhibition” value is 17.2%.

Regarding `Cc1cnc(NC(=O)CSc2nnc(-c3ccccc3)n2Cc2ccccc2)s1`, the “activity change, negative = growth inhibition” value is -13.7%.

With `CC(C)C(OC(=O)c1cccs1)C(=O)NC1CCCCC1` (configuration not stated), the “activity change, negative = growth inhibition” value was -15%.

On to `COc1ccc(OC)c2[nH]c(=O)c(CCNC(=O)C(C)(C)C)cc12`, for which the “activity change, negative = growth inhibition” value is 4.38%.

Regarding `O=C(Nc1ccncc1)c1ccc([N+](=O)[O-])cc1Cl`, the “activity change, negative = growth inhibition” value was -26.5%.

For `Cc1cc(C)c2c(c1)cc(C)c1nnc(SCC(=O)Nc3cc(C)on3)n12`, the Potency was 8.2 µM (active).

As to `Cc1ccc(S(=O)(=O)Nc2ccc3ncccc3c2)cc1`, the Potency is 10.3 µM (active).

On to `CS(=O)(=O)c1ccc(C(=O)OCC(=O)NNC(=O)COc2ccc(Cl)cc2)cc1`, for which the “activity change, negative = growth inhibition” value is 6.33%.

For the compound `COCCN(CCOC)S(=O)(=O)c1ccc(C(=O)Nc2nc3c(s2)CCc2ccccc2-3)cc1`, the Potency was 9.2 µM (active).

Turning to `CC(=O)Nc1ccc(S(=O)(=O)Nc2cccc(NC(=O)C(C)(C)C)c2)cc1`, the “activity change, negative = growth inhibition” value was -20.3%.

As for `CC(=O)c1ccc(S(=O)(=O)NC2CC(=O)N(c3ccc4c(c3)OCCO4)C2)cc1` (configuration not stated), the “activity change, negative = growth inhibition” value is -2.96%.

For the compound `CCCC(=O)Nc1ncnc2c1ncn2[C@@H]1O[C@@H]2OP(=O)(O)OC[C@H]2[C@H]1OC(=O)CCC`, the “activity change, negative = growth inhibition” value is 3.57%.

On to `C[C@H](NC(=O)C1CC(=O)N(c2ccc3c(c2)OCO3)C1)C(=O)NCc1ccco1` (some centres not stated), for which the “activity change, negative = growth inhibition” value is 5.48%.
